Measurements as given in PubChem BioAssay (Tox21).
Inconclusive results are not listed. The source made the active and inactive calls. Unless noted, the call rests on the fitted dose curve.

Assays:
[1] = Nuclear factor erythroid 2-related factor 2/antioxidant responsive element (Nrf2/ARE) small molecule agonists: qHTS cell viability counter screen in human keratinocytes (AID 1919968; active means well fitted curve in the direction sought with a large enough effect in the repeat runs; an effect the other way counts as inactive or inconclusive; further: nearly all actives have a fitted effect of over 55% in size)
In short: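 HaCaT ARE reporter line, 1,500 cells/well; 5 h settle, 37 C/5% CO2; cpd in DMSO pinned; 23 h exposure; CellTiter-Fluor, 1 h; fluorescence.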

[2] = target: Gonadotropin-releasing hormone receptor (Homo sapiens) (UniProt P30968); test: Human gonadotropin-releasing hormone receptor (GnRHR) small molecule agonists, calcium flux assay in GnRHR-HEK293 cells (AID 1920063); further: nearly all actives have a fitted effect of over 35% in size
Sequence of Gonadotropin-releasing hormone receptor (Homo sapiens) (P30968 whole entry, looked up): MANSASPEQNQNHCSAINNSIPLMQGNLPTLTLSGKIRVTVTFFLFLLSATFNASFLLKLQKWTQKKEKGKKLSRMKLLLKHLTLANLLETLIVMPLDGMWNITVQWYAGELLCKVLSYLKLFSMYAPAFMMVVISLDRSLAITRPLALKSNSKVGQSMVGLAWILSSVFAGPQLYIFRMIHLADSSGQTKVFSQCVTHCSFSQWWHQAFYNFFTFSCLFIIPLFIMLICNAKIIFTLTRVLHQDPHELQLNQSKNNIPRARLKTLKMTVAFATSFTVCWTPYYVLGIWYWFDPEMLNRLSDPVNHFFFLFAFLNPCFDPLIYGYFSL
In short: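 GnRHR-HEK293, 1500 cells/well, 18 h 37 C/5% CO2; Ca dye 1 h 37 C; cpd pinned (DMSO), agonist mode; kinetic FL 480/540, 3 min, 1 s reads; 15 conc, n=3.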

[3] = target: KiSS-1 receptor (Homo sapiens) (UniProt Q969F8); test: Human kisspeptin (KISS1R) small molecule agonists, calcium flux assay in KISS1R-HEK293 cells (AID 1920064; active means well fitted curve in the direction sought with a large enough effect in the repeat runs; an effect the other way counts as inactive or inconclusive)
Sequence of KiSS-1 receptor (Homo sapiens) (Q969F8 whole entry, looked up): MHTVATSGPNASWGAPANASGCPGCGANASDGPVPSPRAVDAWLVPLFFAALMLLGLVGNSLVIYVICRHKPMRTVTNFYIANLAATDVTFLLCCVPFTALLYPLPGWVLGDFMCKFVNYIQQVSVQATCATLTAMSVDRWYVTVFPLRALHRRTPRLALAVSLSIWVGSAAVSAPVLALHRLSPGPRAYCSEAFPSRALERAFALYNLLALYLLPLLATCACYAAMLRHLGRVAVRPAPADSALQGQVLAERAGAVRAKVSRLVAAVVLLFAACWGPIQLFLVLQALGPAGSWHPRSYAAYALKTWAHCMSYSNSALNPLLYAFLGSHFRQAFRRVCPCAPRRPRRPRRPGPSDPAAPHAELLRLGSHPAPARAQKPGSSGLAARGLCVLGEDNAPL
In short: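 Stable human KISS1R HEK293 line; 18 h plating, 37 C/5% CO2; calcium dye 1 h 37 C; compound pin transfer; kinetic fluorescence Ex/Em 480/540, 3 min.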

[4] = G protein-coupled receptor (GPCR) small molecule agonists, calcium flux assay: HEK293 wild type cell line counter screen (AID 1920065)
In short: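 Kinetic fluorescence at Ex/Em 480/540, recorded every second over 3 min, served as the read-out after compound addition. Each compound was tested at 15 concentrations in triplicate on cells pre-loaded with calcium dye for 1 h.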

[5] = p53 small molecule agonists, cell-based qHTS assay with human liver microsomes (AID 1963577)
In short: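 p53RE-bla cells, 4,000/well, compound added after 5 h, with human liver microsomes 0.5 mg/mL and NADPH 0.5 mg/mL final; 16 h at 37 C, then LiveBLAzer 2 h RT, fluorescence.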

[6] = p53 small molecule agonists, cell-based qHTS assay with rat liver microsomes (AID 1963578)
In short: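 p53RE-bla cells, 4,000/well, pre-incubated 5 h, then given compounds plus rat liver microsomes (0.5 mg/mL final) and NADPH (0.5 mg/mL final). Incubation 16 h at 37 C; beta-lactamase reporter read by LiveBLAzer fluorescence after 2 h at room temperature.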

[7] = p53 small molecule agonists, cell-based qHTS assay with human liver microsomes: qHTS cell viability counter screen (AID 1963579); further: nearly all actives have a fitted effect of over 45% in size
In short: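 p53RE-bla cells, 4,000/well, dosed 5 hours after plating, with human liver microsomes (0.5 mg/mL final) plus NADPH (0.5 mg/mL final), 16 hours at 37 C. Viability read as CellTiter-Glo luminescence after 30 min at room temperature.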

[8] = p53 small molecule agonists, cell-based qHTS assay with rat liver microsomes: qHTS cell viability counter screen (AID 1963580); further: nearly all actives have a fitted effect of over 45% in size
In short: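 In HCT-116 cells carrying a p53 response element-bla reporter, compounds were metabolically activated in situ by rat liver microsomes with NADPH over 16 h. Cell ATP content then served as the cytotoxicity measure.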

[9] = p53 small molecule agonists, cell-based qHTS assay: qHTS cell viability counter screen (AID 1963581); further: nearly all actives have a fitted effect of over 45% in size
In short: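 HCT-116 p53RE-bla cells, 4,000/well, plated 5 h before compound pin transfer; 16 h at 37 C; bla substrate 2 h RT; then CellTiter-Glo, 30 min RT, luminescence.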

[10] = p53 small molecule agonists, cell-based qHTS assay (AID 1963582; active means well fitted activation curve with a large enough effect in the signal ratio in the repeat runs, not every such curve was filed as active; the % refers to the signal ratio)
In short: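 Reporter line: p53RE-bla. Pre-incubation 5 h, 37 C, 5% CO2; compound (DMSO, pin tool) 16 h, 37 C; B/G FRET substrate 2 h RT; fluorescence intensity read.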

[11] = cAMP Responsive Elements (CRE) small molecule agonists, cell-based qHTS assay (AID 1963590)
In short: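 HEK 293T CRE-bla, 2,000 cells/well, 18 h preincubation 37 C/5% CO2; cpds (DMSO) pinned, 3 h; LiveBLAzer B/G FRET substrate, 2 h RT.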

[12] = cAMP Responsive Elements (CRE) small molecule antagonists, cell-based qHTS assay (AID 1963591; active means well fitted inhibition curve with a large enough effect in the signal ratio in the repeat runs, not every such curve was filed as active; the % refers to the signal ratio)
In short: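 Beta-lactamase reporter read by FRET substrate (LiveBLAzer B/G) after 2 h at room temperature. CRE-bla HEK293T cells had received compound plus 0.25 uM (final) NKH477 for 3 h at 37 °C.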

[13] = target: Beta-2 adrenergic receptor (Homo sapiens) (UniProt P07550); test: Adrenergic beta2 receptor (ADRB2) small molecule antagonists, cell-based qHTS assay (AID 1963592); further: series mostly up to about 92 µM; nearly all actives have a fitted effect of over 50% in size
Sequence of Beta-2 adrenergic receptor (Homo sapiens) (P07550 whole entry, looked up): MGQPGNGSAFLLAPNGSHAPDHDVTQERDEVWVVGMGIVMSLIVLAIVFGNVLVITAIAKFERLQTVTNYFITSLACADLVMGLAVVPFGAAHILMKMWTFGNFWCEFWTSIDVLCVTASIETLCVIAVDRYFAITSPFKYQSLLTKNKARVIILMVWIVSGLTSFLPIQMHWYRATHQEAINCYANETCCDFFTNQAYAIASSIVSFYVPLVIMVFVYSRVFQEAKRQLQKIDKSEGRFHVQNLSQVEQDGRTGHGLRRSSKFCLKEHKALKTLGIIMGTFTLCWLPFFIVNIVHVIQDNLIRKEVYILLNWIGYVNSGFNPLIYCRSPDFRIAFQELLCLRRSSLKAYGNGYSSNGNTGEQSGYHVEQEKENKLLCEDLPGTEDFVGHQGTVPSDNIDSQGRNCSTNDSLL
In short: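 Cells (CHO, stable ADRB2 overexpression) incubated 18-20hr at 37C; compounds added from DMSO; agonist mix (1nM isoproterenol, 100uM IBMX, 25uM Ro-20-1724) added; 0.5hr RT; d2-cAMP and anti-cAMP-cryptate added; 1hr RT; 665/615 nm read.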

[14] = target: Beta-2 adrenergic receptor (Homo sapiens) (UniProt P07550); test: Adrenergic beta2 receptor (ADRB2) small molecule agonists, cell-based qHTS assay (AID 1963593);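 further: CHO cells stably overexpressing human ADRB2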
In short: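 CHO cells stably over-expressing ADRB2 were plated overnight at 37C, then dosed with compounds plus a stimulation mix containing 100uM IBMX and 25uM Ro-20-1724 for 0.5hr at room temperature. cAMP was measured by HTRF competition, 1hr.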

[15] = target: D(2) dopamine receptor (Homo sapiens) (UniProt P14416); test: Dopamine D2 receptor (DRD2) small molecule agonists, cell-based qHTS assay (AID 1963594); further: nearly all actives have a fitted effect of over 35% in size
Sequence of D(2) dopamine receptor (Homo sapiens) (P14416 whole entry, looked up): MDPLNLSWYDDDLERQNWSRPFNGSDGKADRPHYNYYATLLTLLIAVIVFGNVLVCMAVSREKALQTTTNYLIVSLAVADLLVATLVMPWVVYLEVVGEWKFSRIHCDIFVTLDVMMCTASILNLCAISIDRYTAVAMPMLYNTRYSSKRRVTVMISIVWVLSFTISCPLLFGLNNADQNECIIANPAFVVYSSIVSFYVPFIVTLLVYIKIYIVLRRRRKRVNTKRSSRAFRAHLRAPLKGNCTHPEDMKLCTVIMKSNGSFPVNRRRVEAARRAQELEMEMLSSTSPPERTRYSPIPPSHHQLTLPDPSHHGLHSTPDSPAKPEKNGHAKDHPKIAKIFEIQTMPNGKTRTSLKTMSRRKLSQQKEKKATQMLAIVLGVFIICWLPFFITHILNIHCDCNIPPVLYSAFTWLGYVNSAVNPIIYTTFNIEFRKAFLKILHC
In short: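 HEK293 cells stably expressing DRD2 were cultured 24 h at 37 C, then given Ro20-1724 (0.1 mM final) and compounds for 10 min at room temperature. NKH477 (200nM) was then added for 30 min. cAMP was read by HTRF.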

[16] = target: D(2) dopamine receptor (Homo sapiens) (UniProt P14416); test: Dopamine D2 receptor (DRD2) small molecule antagonists, cell-based qHTS assay (AID 1963595; active means well fitted inhibition curve with a large enough effect in the signal ratio in the repeat runs, with a control signal flat; the % refers to the signal ratio)
In short: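 Stable D2 receptor HEK293 line, 24 h after seeding. Compound preincubated 10 min, then quinpirole (12 nM) with forskolin analogue NKH477 (200 nM), 30 min, room temperature. Detection by time-resolved FRET of cAMP.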

[17] = target: 5-hydroxytryptamine receptor 2A (Homo sapiens) (UniProt P28223); test: 5-hydroxytryptamine receptor 2A (HTR2A) small molecule antagonists, cell-based qHTS assay (AID 1963586); further: nearly all actives have a fitted effect of over 45% in size
Sequence of 5-hydroxytryptamine receptor 2A (Homo sapiens) (P28223 whole entry, looked up): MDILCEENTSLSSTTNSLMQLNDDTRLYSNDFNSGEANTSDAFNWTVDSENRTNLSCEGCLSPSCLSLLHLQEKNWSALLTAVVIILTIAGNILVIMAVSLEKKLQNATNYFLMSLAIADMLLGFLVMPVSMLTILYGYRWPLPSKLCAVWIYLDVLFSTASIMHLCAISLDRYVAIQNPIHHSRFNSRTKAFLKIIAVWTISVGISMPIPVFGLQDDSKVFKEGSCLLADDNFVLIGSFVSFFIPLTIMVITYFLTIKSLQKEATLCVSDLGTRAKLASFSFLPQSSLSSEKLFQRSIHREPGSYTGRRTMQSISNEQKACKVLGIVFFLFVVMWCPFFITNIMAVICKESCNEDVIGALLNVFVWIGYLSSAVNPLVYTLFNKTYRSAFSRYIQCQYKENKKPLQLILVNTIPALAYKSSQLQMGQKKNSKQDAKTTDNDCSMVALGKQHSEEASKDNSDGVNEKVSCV
In short: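 Antagonist-mode intracellular calcium assay: DOI (4 nM) added after 5 min compound pre-incubation at room temperature to dye-loaded HTR2A-CHO cells. Fluorescence followed for 3 min, sampled every second.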

[18] = target: 5-hydroxytryptamine receptor 2A (Homo sapiens) (UniProt P28223); test: 5-hydroxytryptamine receptor 2A (HTR2A) small molecule agonists, cell-based qHTS assay (AID 1963587); further: nearly all actives have a fitted effect of over 30% in size; further: potency means the concentration at half of the fitted maximal effect
In short: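 HTR2A-CHO cells, plated 18 h at 37 C/5% CO2, dye-loaded 1 h at 37 C; compounds in DMSO added by pin tool (agonist mode). Intracellular calcium flux read as kinetic fluorescence on FDSS over 2 min at 1 s intervals.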

[19] = target: Muscarinic acetylcholine receptor M1 (Homo sapiens) (UniProt P11229); test: Cholinergic receptor muscarinic 1 (CHRM1) small molecule antagonists, cell-based qHTS assay (AID 1963588); further: nearly all actives have a fitted effect of over 40% in size
Sequence of Muscarinic acetylcholine receptor M1 (Homo sapiens) (P11229 whole entry, looked up): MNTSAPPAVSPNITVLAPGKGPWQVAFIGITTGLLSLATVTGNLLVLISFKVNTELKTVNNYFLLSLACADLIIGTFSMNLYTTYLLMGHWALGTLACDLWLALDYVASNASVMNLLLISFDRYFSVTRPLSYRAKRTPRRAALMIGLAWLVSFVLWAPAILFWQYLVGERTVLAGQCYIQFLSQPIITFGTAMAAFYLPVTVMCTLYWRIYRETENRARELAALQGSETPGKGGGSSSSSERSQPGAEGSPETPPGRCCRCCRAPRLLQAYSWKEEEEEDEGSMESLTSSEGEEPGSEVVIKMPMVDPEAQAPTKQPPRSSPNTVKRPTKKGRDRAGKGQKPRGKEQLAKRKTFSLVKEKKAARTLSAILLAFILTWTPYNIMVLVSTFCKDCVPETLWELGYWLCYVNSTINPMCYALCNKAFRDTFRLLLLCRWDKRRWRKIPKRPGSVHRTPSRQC
In short: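 CHRM1-CHO calcium-flux assay, antagonist mode. Cells were seeded 18 h, dye-loaded 1 h at 37 C and given compound for 5 min at RT, then acetylcholine was added at 50nM. FDSS fluorescence was read 3 min; 15 concentrations, three runs.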

[20] = target: Muscarinic acetylcholine receptor M1 (Homo sapiens) (UniProt P11229); test: Cholinergic receptor muscarinic 1 (CHRM1) small molecule agonists, cell-based qHTS assay (AID 1963589); further: nearly all actives have a fitted effect of over 35% in size
In short: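 Human M1 in stable CHO line; 18 h plating, 1 h dye load 37 C; cpd added (agonist mode); Ca2+ fluorescence kinetic read, 1 s intervals; 15 conc, 3 runs.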
On the % scale 0 is the no-effect control and ±100 the full control effect.

C[C@](N)(Cc1ccc(O)cc1)C(=O)O
inactive: activity change, negative = cytotoxicity [1] 5.45% [at 8.39 µM] | activity change [2] -1.06% [at 5.22 µM, stronger effect = higher value] | activation [3] -0.73% [at 6.97 µM] | activation [4] 0.0455% [at 5.23 µM] | activation [5] 3.02% [at 5.99 µM] | activation [6] -3.92% [at 5.99 µM] | activity change, negative = cytotoxicity [7] 8.09% [at 5.99 µM] | activity change, negative = cytotoxicity [8] -5.36% [at 5.99 µM] | activity change, negative = cytotoxicity [9] -19.4% [at 5.99 µM] | activation [10] -6.7% [at 5.99 µM] | activation [11] -0.0581% [at 8.39 µM] | activity change, negative = inhibition [12] 2.35% [at 8.39 µM] | activity change, negative = inhibition [13] 3.74% [at 8.39 µM] | activation [14] 23.8% [at 8.39 µM] | activation [15] -6.61% [at 8.39 µM] | activity change, negative = inhibition [16] -5.15% [at 8.38 µM]

CCCCC(CC)COCCCN (stereo not given)
inactive: Potency [1] | Potency [2] | Potency [3] | Potency [4] | Potency [5] | Potency [6] | Potency [7] | Potency [8] | Potency [9] | Potency [10] | Potency [17] | Potency [19] | Potency [20] | Potency [12] | Potency [14] | Potency [15] | Potency [16]
active: Potency [18] 17.2 µM

Nc1c(Cl)cc(Cl)cc1[N+](=O)[O-]
inactive: Potency [1] | Potency [2] | Potency [3] | Potency [4] | Potency [5] | Potency [6] | Potency [7] | Potency [8] | Potency [9] | Potency [17] | Potency [18] | Potency [19] | Potency [20] | Potency [11] | Potency [13] | Potency [14] | Potency [15] | Potency [16]

COC(=O)/C=C/C(C)=C\C=C\C(C)=C\C=C\C=C(C)\C=C\C=C(C)\C=C\C(=O)O
inactive: Potency [1] | Potency [2] | Potency [3] | Potency [4] | Potency [5] | Potency [6] | Potency [7] | Potency [8] | Potency [9] | Potency [17] | Potency [18] | Potency [19] | Potency [20] | Potency [11] | Potency [13] | Potency [15] | Potency [16]

CC(=O)Oc1ccc(C(=C2CCCCC2)c2ccc(OC(C)=O)cc2)cc1
inactive: Potency [1] | Potency [2] | Potency [3] | Potency [4] | Potency [5] | Potency [6] | Potency [7] | Potency [8] | Potency [9] | Potency [10] | Potency [17] | Potency [19] | Potency [20] | Potency [11] | Potency [12] | Potency [13] | Potency [14] | Potency [15]

Cc1cc(Cl)c(C)cc1Cl
inactive: Potency [1] | Potency [2] | Potency [3] | Potency [4] | Potency [5] | Potency [6] | Potency [7] | Potency [8] | Potency [9] | Potency [10] | Potency [17] | Potency [18] | Potency [19] | Potency [20] | Potency [12] | Potency [13] | Potency [14] | Potency [16]
